The text below walks through data of PubChem BioAssay (NCI).

Each structure is given as a SMILES string. About 83,000 compounds went through this panel and 20% of them were active in at least one assay; those are over-represented in the sample as a whole.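 Testing used 96-well plates and a 48-hour single-concentration exposure. Example: -40 means 40% of the starting cells died.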 Values without a mark were called inactive. Calls of active or inactive are those of the source. How the source made its calls: active means growth percent below 10; inactive means the rest.

Common to all, as to experiment: NCI-60 one-dose screen, 48 h (100 = growth as untreated, 0 = no growth, -100 = all killed)
Common to all, as to settings: 10 µM

Test [1] has as its system BT-549 breast.
Test [2] has as its system MDA-MB-435 melanoma.
Test [3] relates to SW-620 colon.
Test [4] relates to MCF7 breast.
The test system of test [5] is HCT-116 colon.
In test [6] the test system is HCC-2998 colon.
The test system of test [7] is KM12 colon.

`CCCCOc1ccc(NC(=O)Nc2nnc(C)s2)cc1`: the growth in test [1] was 110%; in test [2], 101%; in test [3] it was 111%; in test [4] it was 88.1%; in test [5], 94.9%; in test [6], 93.2%. Further, the growth in test [7] was 103%.

As to `COc1ccc(-c2nn(-c3cccc(NC(=O)c4cc(C(F)(F)F)cc(C(F)(F)F)c4)c3)cc2-c2ccncc2)cc1Cl`, the growth in test [1] was 87.3%; in test [2], 6.11% (active); in test [3], 79.2%; in test [4] it was 54.2%; in test [5], 57.6%; in test [6], 71.1%. The growth in test [7] was 48.8%.

`COc1ccc2c(c1)O/C(=C\c1ccc([N+](=O)[O-])s1)C2=O`: the growth in test [1] was 7.31% (active); in test [2], 51.7%; in test [3], -56.3% (active); in test [4], 21.4%; in test [5], -23.4% (active); in test [6] it was 11.9%. The growth in test [7] was 5.98% (active).

Turning to `O=S(=O)(Nc1ccccn1)c1ccc(N=Nc2ccc(O)c3ncccc23)cc1`, the growth in test [1] is 1.2% (active); in test [2], 10.1%; in test [3], 11.7%; in test [4], 5.03% (active); in test [5], 10.6%; in test [6] it was 35.7%. Moreover, the growth in test [7] was 14.1%.

With `O=C(Nc1nc2ccccc2s1)Nc1ccc([N+](=O)[O-])cc1Cl`, the growth in test [1] was 16.2%; in test [2] it was 40.4%; in test [3] it was 95.6%; in test [4], 74.3%; in test [5] it was 18.7%; in test [6] it was 76.1%. In test [7], the growth is -32.4% (active).

Consider `CCCCCCCCCCCCCCCC(=O)OC1[C@@H](OC(=O)CCCCCCCCCCCCCCC)[C@@H](C(=O)N[C@@H](CCCCN)C(=O)OC)O[C@H]1n1cnc2c(=O)[nH]c(NC(=O)C(C)C)nc21` (stereo partly specified), for which the growth was 105% in test [1]; 99.6% in test [2]; 104% in test [3]; 96.4% in test [4]; 85.4% in test [5]; 101% in test [6]. Further, the growth in test [7] is 95%.

On to `O=S(=O)(NCCCNc1nccc(-c2c(-c3ccc(F)cc3)nc3sccn23)n1)c1ccc2ccccc2c1`, for which the growth is 46.1% in test [1]; 25.7% in test [2]; 51.9% in test [3]; 30.3% in test [4]; 37.2% in test [5]; 7.22% (active) in test [6]. Also, in test [7], the growth was 19.9%.

As to `COc1ccccc1CNCCCN1C(=O)c2ccc3c4c(ccc(c24)C1=O)C(=O)N(CCCN)C3=O`, the growth in test [1] is -43.4% (active); in test [2] it was -88.3% (active); in test [3], -69.8% (active); in test [4] it was -29.4% (active); in test [5] it was -4.19% (active); in test [6] it was -56.8% (active). Further, in test [7], the growth was 4.38% (active).

On to `CCN(CC)CCSCCCNc1c2ccc(Cl)cc2nc2ccc(OC)cc12`, for which the growth in test [1] was 5.29% (active); in test [2], -94.7% (active); in test [3] it was -23.7% (active); in test [4], -33% (active); in test [5] it was -55.9% (active); in test [6], -73.2% (active). Also, in test [7], the growth was -10.9% (active).

Turning to `COc1cc(-c2cc(C(=O)N3CCN(C(=O)c4ccccc4NCc4ccco4)CC3)nc3cc(-c4ccccc4)nn23)cc(OC)c1OC`, the growth in test [1] was 35.6%; in test [2], -34.6% (active); in test [3], 14.2%; in test [4], 16.3%; in test [5], 20%; in test [6] it was 66.3%. For the same compound, the growth in test [7] was 13.1%.

As for `Cc1ccc(NC(=O)Nc2c(Cl)cccc2Cl)cn1`, the growth in test [1] is 118%; in test [2], 38.3%; in test [3], 127%; in test [4], 91.8%; in test [5], 104%; in test [6], 104%. The growth in test [7] is 105%.

In the case of `c1ccc2c(c1)oc1c3cccnc3ccc21`, the growth in test [1] is 79.7%; in test [2], 110%; in test [3], 100%; in test [4], 13%; in test [5], 84.4%; in test [6], 92.7%. Further, the growth in test [7] was 98.9%.

Turning to `CN(C)C(=S)N/N=C\C=N/NC(=S)N(C)C`, the growth in test [1] was 81%; in test [2], 67%; in test [3] it was 64.1%; in test [4], 12%; in test [5] it was 0.438% (active); in test [6] it was 80.4%. Also, the growth in test [7] is 81.5%.

In the case of `CC1(C)OC2=C(CC1Br)C(=O)C(=O)c1ccccc12` (stereo unspecified), the growth in test [1] was -99.2% (active); in test [2] it was -87.4% (active); in test [3], -81.5% (active); in test [4] it was -66.3% (active); in test [5] it was -57% (active); in test [6], -19.7% (active). In test [7], the growth is -93% (active).

Take `Cc1occc1-c1nnc(SCC(=O)c2ccc(NC(=O)CC(C)C)cc2)o1`: the growth in test [1] was 108%; in test [2], 97.9%; in test [3] it was 108%; in test [4] it was 107%; in test [5], 109%; in test [6] it was 74.5%. For the same compound, in test [7], the growth was 99.4%.

Take `Cc1ccc(-c2nc(/C=C3/C(=O)N(C)c4ccc(F)cc43)c3ccccn23)cc1`: the growth in test [1] was 99.9%; in test [2] it was 111%; in test [3], 105%; in test [4] it was 78.6%; in test [5], 89.3%; in test [6], 104%. Besides, the growth in test [7] was 101%.

With `Cc1ccc(NC(=O)Nc2cccnc2)cc1NC(=O)Nc1cccnc1`, the growth was 98.1% in test [1]; 73.9% in test [2]; 108% in test [3]; 81% in test [4]; 90.2% in test [5]; 87.7% in test [6]. Further, the growth in test [7] was 87.2%.

In the case of `FC(F)(F)c1ccc2nc(-c3nc(-c4ccccc4)n4ccccc34)[nH]c2c1`, the growth was 85.9% in test [1]; 87.5% in test [2]; 72% in test [3]; 38.3% in test [4]; 8.85% (active) in test [5]; 82.6% in test [6]. For the same compound, the growth in test [7] is 52.4%.

On to `NC1(C(=O)O)CSSC1`, for which the growth in test [1] is 85.4%; in test [2] it was 89.4%; in test [3], 99.4%; in test [4] it was 43.4%; in test [5], 83.1%; in test [6], 118%. Further, in test [7], the growth was 93.4%.

For `COc1ccc2c(c1)C(=O)c1c-2c(OCCN(C)C)nc2ccccc12`, the growth is 85.4% in test [1]; 33.3% in test [2]; -7.66% (active) in test [3]; 6.19% (active) in test [4]; 10.4% in test [5]; 44.9% in test [6]. In addition, in test [7], the growth is 23.1%.

`Cc1ccc(NC(=O)CSc2nc3ccccc3c(=O)n2CCc2ccccc2)c(C(=O)O)c1`: the growth is 96.8% in test [1]; 97.3% in test [2]; 109% in test [3]; 93.8% in test [4]; 92.7% in test [5]; 113% in test [6]. The growth in test [7] was 110%.

As to `CCOC(=O)C1CCc2c(ccc3ccccc23)N1CCC#N` (stereo unspecified), the growth in test [1] is 96%; in test [2], 35.6%; in test [3], 91.9%; in test [4], 85.9%; in test [5] it was 96.4%; in test [6] it was 93.5%. In addition, the growth in test [7] is 94.9%.

In the case of `C=C(NC(=O)C(=C)NC(=O)c1csc(C2=NC3c4csc(n4)C4NC(=O)c5csc(n5)C(C(C)(O)C(C)O)NC(=O)C5CSC(=N5)/C(=C/C)NC(=O)C(C(C)O)NC(=O)c5csc(n5)C3(CC2)NC(=O)C(C)NC(=O)C(=C)NC(=O)C(=C)NC(=O)C(C(C)C)NC2C=Cc3c(C(C)O)cc(nc3C2O)C(=O)OC4C)n1)C(N)=O` (stereo unspecified), the growth was -35.1% (active) in test [1]; -65.2% (active) in test [2]; -8.45% (active) in test [3]; 19.8% in test [4]; -49.5% (active) in test [5]; -57.2% (active) in test [6]. Moreover, the growth in test [7] was -88.1% (active).
